Results filed as inconclusive are left out. Where a structure was tested more than once in an assay, its records may differ in their call. Active and inactive are the calls of the source. Unless noted, calls follow the shape of the dose curve; as a rule, active = well fitted curve in the direction sought with a large enough effect in the repeat runs; inconclusive = weak or mixed curves; inactive = no such curve, though single readings can be large; an effect the other way counts as inactive or inconclusive.

Assay [1] can be described thus: A CellTox Green Cytotoxicity Assay to monitor cytotoxicity in HepG2 cells - 8 hour (AID 1224890). Also: nearly all actives have a fitted effect of over 45% in size. Summed up:
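HepG2 cells were seeded together with the CellTox Green dye at 600 cells/well, left 5 h at 37 C/5% CO2, then given compounds in DMSO. Fluorescence from dye bound to dead-cell DNA was read repeatedly over 40 h of treatment at 37 C.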

The nature of assay [2]: qHTS assay to identify small molecule antagonists of the estrogen receptor alpha (ER-alpha) signaling pathway using the BG1 cell line in the presence of 0.1 nM 17-beta-estradiol - cell viability counter screen (AID 1259241). Also: nearly all actives have a fitted effect of over 40% in size. Also: potency is read from the fitted curve at half-maximal effect. Summed up: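 Measures cytotoxicity alongside the ER-alpha antagonist readout: VM7Luc4E2 cells, charcoal-stripped serum, 0.1 nM 17beta-estradiol final, 22 hr compound incubation at 37C, CellTiter-Fluor fluorescence.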
On the technique in general: qHTS replaces the single test concentration by a dilution series.

The nature of assay [3]: qHTS assay to identify small molecule antagonists of the androgen receptor (AR) signaling pathway using the MDA cell line in the presence of 0.5 nM R1881 - cell viability counter screen (AID 1259242). Also: nearly all actives have a fitted effect of over 45% in size. Summed up: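 MDA-kb2 cells (human breast carcinoma, stably carrying MMTV-luciferase reporter) were exposed to compounds with 0.5 nM R1881 (final) for 16 hr at 37C, 0% CO2; viability then read as live-cell protease fluorescence (CellTiter-Fluor, 30 min) in the same wells.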

In assay [4] the target is Estrogen receptor (Homo sapiens) (UniProt P03372). Nature of the assay: qHTS assay to identify small molecule antagonists of the estrogen receptor alpha (ER-alpha) signaling pathway using the BG1 cell line in the presence of 0.1 nM 17-beta-estradiol (AID 1259244). Also: nearly all actives have a fitted effect of over 50% in size. Also: potency is read from the fitted curve at half-maximal effect. Summed up: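 VM7Luc4E2 cells (endogenous full-length ER-alpha, stable 4xERE-luciferase) were grown 5 days in phenol red-free medium with charcoal-stripped FBS, then exposed 22 h at 37C to compounds plus 0.1 nM (final) 17beta-estradiol; ONE-Glo luminescence read-out.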
Sequence of Estrogen receptor (Homo sapiens) (P03372 whole entry, looked up): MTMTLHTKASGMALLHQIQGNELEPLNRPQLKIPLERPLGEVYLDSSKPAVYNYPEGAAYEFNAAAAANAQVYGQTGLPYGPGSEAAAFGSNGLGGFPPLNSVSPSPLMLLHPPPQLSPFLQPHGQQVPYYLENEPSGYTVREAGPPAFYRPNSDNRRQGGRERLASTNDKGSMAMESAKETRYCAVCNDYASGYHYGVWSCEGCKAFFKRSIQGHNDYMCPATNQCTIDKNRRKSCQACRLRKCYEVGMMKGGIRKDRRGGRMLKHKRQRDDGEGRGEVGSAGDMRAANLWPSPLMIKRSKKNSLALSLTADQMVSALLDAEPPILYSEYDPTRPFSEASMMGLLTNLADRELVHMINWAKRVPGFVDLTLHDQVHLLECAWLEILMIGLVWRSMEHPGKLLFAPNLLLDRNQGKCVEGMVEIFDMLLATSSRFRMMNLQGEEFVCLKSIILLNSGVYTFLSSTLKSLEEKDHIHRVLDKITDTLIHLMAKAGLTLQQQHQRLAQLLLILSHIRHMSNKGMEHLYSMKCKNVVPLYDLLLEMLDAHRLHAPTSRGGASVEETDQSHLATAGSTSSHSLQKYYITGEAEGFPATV

The nature of assay [5]: qHTS assay to identify small molecule phospholipidosis (PLD) inducers (AID 1259344; active = well fitted curve in the direction sought with a large enough effect; an effect the other way counts as inactive or inconclusive). Summed up: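 Fluorescent phospholipid staining (LipidTOX Red) measured by automated microscopy in fixed HepG2 cells after 24 h treatment; nuclei counterstained with Hoechst 33342; amiodarone as reference inducer.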
A short description of assay [6]: qHTS assay to identify small molecule HDAC inhibitors (AID 1259364). Also: nearly all actives have a fitted effect of over 45% in size. Also: potency is read from the fitted curve at half-maximal effect. Summed up:
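Wild-type HCT-116 cells were plated overnight, exposed to compounds for 2 h at 37 °C, then given HDAC-Glo class I/II luminogenic reagent for 30 min at room temperature before luminescence was read.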

A short description of assay [7]: qHTS assay to identify small molecule HDAC inhibitors - cell viability counter screen (AID 1259365). Also: series mostly up to about 92 µM; nearly all actives have a fitted effect of over 50% in size. Summed up: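 Following a 2hr exposure of overnight-plated wild-type HCT-116 cells to DMSO-delivered compounds, CellTiter-Glo was added and luminescence recorded after 30min at room temperature.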
A short description of assay [8]: qHTS assay to identify small molecule agonists of the sonic hedgehog signaling (Shh) pathway - cell viability counter screen (AID 1259366). Also: nearly all actives have a fitted effect of over 50% in size. Also: potency is read from the fitted curve at half-maximal effect. The procedure, abridged:
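After a 4hr attachment at 37C, NIH/3T3 cells bearing an integrated Gli1-driven luciferase reporter were dosed with compounds. Treatment lasted 24hr, with the final hour including CellTiter-Fluor for a fluorescence viability measurement.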

Assay [9] is described as follows: qHTS assay to identify small molecule antagonists of the sonic hedgehog signaling (Shh) pathway - cell viability counter screen (AID 1259367). Also: nearly all actives have a fitted effect of over 55% in size. Also: potency is read from the fitted curve at half-maximal effect. Summed up: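 Using CellTiter-Fluor, viability of Gli1-Luc reporter 3T3 cells is read by fluorescence in the wells used for the Shh luciferase assay. Treatment lasts 23 hr with conditioned medium, then reagent 1 hr at 37C.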

Assay [10] is described as follows: qHTS assay to identify small molecule agonists of the sonic hedgehog signaling (Shh) pathway (AID 1259368; calls by dose curve; also: series mostly up to about 92 µM; nearly all actives have a fitted effect of over 15% in size). Summed up:
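NIH/3T3-derived 3T3Gli1-Luc cells carrying a stably integrated Gli1 response element–firefly luciferase reporter were plated, left 4 hr at 37 C, then given compounds in DMSO for 24 hr. Luminescence was read 30 min after adding luciferase reagent.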

Turning to `Cn1c([N+](=O)[O-])cnc1COC(N)=O`, the Potency entry in assay [1], in assay [2], in assay [3], in assay [4], in assay [6] and in [8] was “inactive” in each case. The Potency entry in [9] is “inactive”. The compound was called inactive in [5], in assay [7] and in [10].
Turning to `Clc1cc(Cl)c(Cl)cc1Cl`, the Potency result in assay [1], in assay [2], in assay [3], in assay [4], in [6] and in [8] was “inactive” each time. In addition, the Potency entry in assay [9] was “inactive”. For the same compound, the result in assay [7] and in [10] was inactive.
As to `OC1CCCC1`, the Potency result in assay [1], in assay [2], in assay [3], in assay [4], in assay [6] and in assay [8] was “inactive” each time. The Potency entry in assay [9] was “inactive”. For the same compound, in [10], the call was inactive.
With `CC1(C)CC(N=C=O)CC(C)(CN=C=O)C1` (stereo unspecified), the Potency entry in assay [1], in assay [2], in assay [3], in assay [4], in assay [6] and in [8] was “inactive” in each case. Besides, the Potency entry in assay [9] is “inactive”. Further, the compound was classed as inactive in assay [7] and in assay [10].
`CC1Cc2ccccc2N1NC(=O)c1ccc(Cl)c(S(N)(=O)=O)c1` (stereo unspecified): the Potency entry in [1], in assay [2], in [3], in assay [4], in assay [6] and in assay [8] was “inactive” each time. The Potency result in assay [9] was “inactive”. The compound was classed as inactive in [5], in assay [7] and in [10].
For the compound `CC1=CC[C@H]2C[C@@H]1C2(C)C`, the Potency result in assay [1], in assay [2], in assay [3], in [4], in [6] and in assay [8] was “inactive” each time. For the same compound, the Potency entry in assay [9] was “inactive”. Further, the result in assay [7] and in assay [10] was inactive.
Regarding `Oc1ccc(OCc2ccccc2)cc1`, the Potency entry in assay [1], in assay [2], in assay [3], in assay [4], in assay [8] and in [9] was “inactive” each time. For the same compound, the outcome in assay [5], in assay [7] and in assay [10] was inactive. The Potency in [6] is 6.71 µM (active) and inactive.
With `CC1=C(/C=C/C(C)=C/C=C/C(C)=C/CO)C(C)(C)CCC1`, the Potency entry in assay [1], in assay [2], in assay [3], in [4], in [6] and in [8] was “inactive” each time. For the same compound, the Potency result in assay [9] is “inactive”. Further, the outcome in assay [5] and in [10] was inactive.
Consider `CCCCOCCOCCOC(=O)CCCCC(=O)OCCOCCOCCCC`, for which the Potency result in [1], in assay [2], in assay [3], in assay [4], in [6] and in [8] was “inactive” each time. Besides, in [9], the Potency result was “inactive”. Also, the call in assay [7] and in [10] was inactive.
In the case of `ClC1=C(Cl)C(Cl)(Cl)C(Cl)=C1Cl`, the Potency entry in assay [1], in assay [2], in [3], in assay [4], in assay [6] and in [8] was “inactive” throughout. Further, in assay [9], the Potency result was “inactive”. In addition, the compound was classed as inactive in [7] and in [10].
With `S=c1nc[nH]c2nc[nH]c12`, the Potency result in assay [1], in assay [2], in assay [3], in assay [4], in [6] and in assay [8] was “inactive” each time. Further, the Potency result in [9] was “inactive”. In addition, the outcome in assay [5] and in [10] was inactive.
As to `NCCc1ccc(O)c(O)c1`, the Potency result in assay [1], in [3] and in assay [6] was “inactive” throughout. The Potency was 34.5 µM (active) in assay [2]; 2.44 µM (active) in assay [4]; 24.4 µM (active) and inactive in assay [8]; 30.7 µM (active) and inactive in [9]. The compound was called inactive in assay [5], in assay [7] and in [10].
Turning to `Cc1cc(=O)[nH]c(C(C)C)n1`, the Potency entry in assay [1], in assay [2], in [3], in [4], in assay [6] and in assay [8] was “inactive” in each case. The Potency result in assay [9] is “inactive”. Moreover, the compound was called inactive in assay [7] and in assay [10].
`C=C(C)C(=O)OCCCCCCCCCCCC`: the Potency entry in [1], in [2], in assay [3], in assay [4], in [6] and in [8] was “inactive” each time. Besides, in assay [9], the Potency result is “inactive”. In addition, the call in [10] was inactive.
Turning to `COCC(C)O` (stereo unspecified), the Potency result in assay [1], in [2], in [3], in assay [4], in [6] and in assay [8] was “inactive” in each case. The Potency result in assay [9] is “inactive”. In addition, the result in [7] and in assay [10] was inactive.
For `O=C(O)c1cc(-c2ccccc2)nc2ccccc12`, the Potency entry in assay [1], in [2], in [3], in [8] and in assay [9] was “inactive” in each case. For the same compound, the result in [5] and in [10] was inactive.
With `Nc1nc2ncc(CNc3ccc(C(=O)N[C@@H](CCC(=O)O)C(=O)O)cc3)nc2c(=O)[nH]1`, the Potency entry in assay [1], in assay [2], in assay [3], in assay [6], in assay [8] and in assay [9] was “inactive” each time. Besides, the result in assay [5] and in [10] was inactive.
Consider `CC1=C(CC(=O)O)c2cc(F)ccc2/C1=C\c1ccc(S(C)=O)cc1` (stereo unspecified), for which the Potency entry in [1], in assay [2], in [3], in [6], in [8] and in [9] was “inactive” each time. Also, the outcome in assay [5], in [7] and in assay [10] was inactive.
`CC(C)(CO)COC(=O)C(C)(C)CO`: the Potency result in assay [1], in assay [2], in assay [3], in assay [4], in [6] and in assay [8] was “inactive” in each case. In addition, the Potency entry in assay [9] is “inactive”. The compound was classed as inactive in assay [10].
Take `CC(C)(N=C=O)c1cccc(C(C)(C)N=C=O)c1`: the Potency entry in [1], in [2], in assay [3], in [6], in assay [8] and in [9] was “inactive” throughout. Moreover, the outcome in assay [10] was inactive.
On to `CCCCCCCCCCC=CC1CC(=O)OC1=O` (stereo unspecified), for which the Potency result in assay [1], in assay [2], in assay [3], in [6], in assay [8] and in assay [9] was “inactive” throughout. Besides, the result in assay [7] and in assay [10] was inactive.
`Cc1cc(NS(=O)(=O)c2ccc(N)cc2)no1`: the Potency entry in assay [1], in [2], in assay [3], in assay [6], in assay [8] and in [9] was “inactive” in each case. Besides, the outcome in assay [5], in [7] and in assay [10] was inactive.
As to `CCCCC(CC)COC(C)=O` (stereo unspecified), the Potency entry in [1], in [2], in [3], in assay [6], in [8] and in assay [9] was “inactive” throughout. In addition, the result in assay [10] was inactive.
Turning to `CC1COc2ccccc2N1C(=O)C(Cl)Cl` (stereo unspecified), the Potency result in assay [1], in assay [2], in assay [3], in assay [6] and in assay [8] was “inactive” in each case. Also, in assay [10], the result was inactive.

The values are drawn from PubChem BioAssay (Tox21).
